# Source: article PMC7862700, “An all-to-all approach to the identification of sequence-specific readers for epigenetic DNA modifications on cytosine”
# Experiments:
# Assay in all cases: DAPPL (digital affinity profiling via proximity ligation, sequencing); 10 mM Tris-HCl pH 7.5, 50 mM NaCl, 1 mM DTT, 4% glycerol, room temperature, 30 min; GST-TFs on glutathione beads, 16-mer random dsDNA library, 0.1% formaldehyde crosslink after washing; high values mean tight binding
# FLI1 = biological target: T1, FLI1 (Homo sapiens, UniProt Q01543 1-452); details: protein: recombinant; tags: N-terminal GST; dsDNA, one strand shown
# T1 sequence: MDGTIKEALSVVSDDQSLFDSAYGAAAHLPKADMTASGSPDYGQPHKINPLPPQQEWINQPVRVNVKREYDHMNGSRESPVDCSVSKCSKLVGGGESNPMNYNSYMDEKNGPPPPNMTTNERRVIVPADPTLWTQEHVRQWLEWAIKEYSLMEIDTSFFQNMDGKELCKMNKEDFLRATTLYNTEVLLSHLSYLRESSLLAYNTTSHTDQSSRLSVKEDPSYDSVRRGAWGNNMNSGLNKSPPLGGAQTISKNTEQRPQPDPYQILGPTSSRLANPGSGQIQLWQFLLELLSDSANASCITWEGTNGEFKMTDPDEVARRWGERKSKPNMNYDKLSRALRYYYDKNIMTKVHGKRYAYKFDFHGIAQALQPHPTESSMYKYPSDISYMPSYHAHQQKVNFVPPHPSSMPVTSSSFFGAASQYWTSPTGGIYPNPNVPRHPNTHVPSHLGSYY
# Outline: (§1)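 A tag-only sample was pooled with DNA-barcoded human transcription factors that had been expressed in yeast as GST fusions and captured on glutathione beads. The pools were incubated for 30 min at room temperature with 200 nmole of a random double-stranded 16-mer DNA library in Tris/NaCl/DTT/glycerol buffer, then washed, crosslinked with 0.1% formaldehyde, proximity-ligated (BsaI/T4 ligase, 1 h, 37 °C), PCR-amplified and sequenced on an Illumina NextSeq500. Binding signal is each hexamer's read frequency for a factor divided by its frequency for the tag-only sample.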
# ELK1 = biological target: T2, ELK1 (Homo sapiens, UniProt P19419 1-428); details: protein: recombinant; tags: N-terminal GST; dsDNA, one strand shown
# T2 sequence: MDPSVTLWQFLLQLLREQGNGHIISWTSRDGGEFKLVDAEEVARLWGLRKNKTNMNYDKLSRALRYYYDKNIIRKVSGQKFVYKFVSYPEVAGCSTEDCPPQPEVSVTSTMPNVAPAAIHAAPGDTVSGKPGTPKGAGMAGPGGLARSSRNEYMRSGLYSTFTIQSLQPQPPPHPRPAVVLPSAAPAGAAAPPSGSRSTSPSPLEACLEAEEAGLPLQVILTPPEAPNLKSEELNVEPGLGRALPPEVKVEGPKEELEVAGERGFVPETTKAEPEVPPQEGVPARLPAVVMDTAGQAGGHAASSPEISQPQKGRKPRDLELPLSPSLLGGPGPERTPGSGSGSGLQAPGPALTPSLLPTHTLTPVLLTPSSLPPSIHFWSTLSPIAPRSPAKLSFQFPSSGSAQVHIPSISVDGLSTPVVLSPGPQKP
# Outline: as §1
# GABPA = biological target: T3, GABPA (Homo sapiens, UniProt Q06546 1-454); details: protein: recombinant; tags: N-terminal GST; dsDNA, one strand shown
# T3 sequence: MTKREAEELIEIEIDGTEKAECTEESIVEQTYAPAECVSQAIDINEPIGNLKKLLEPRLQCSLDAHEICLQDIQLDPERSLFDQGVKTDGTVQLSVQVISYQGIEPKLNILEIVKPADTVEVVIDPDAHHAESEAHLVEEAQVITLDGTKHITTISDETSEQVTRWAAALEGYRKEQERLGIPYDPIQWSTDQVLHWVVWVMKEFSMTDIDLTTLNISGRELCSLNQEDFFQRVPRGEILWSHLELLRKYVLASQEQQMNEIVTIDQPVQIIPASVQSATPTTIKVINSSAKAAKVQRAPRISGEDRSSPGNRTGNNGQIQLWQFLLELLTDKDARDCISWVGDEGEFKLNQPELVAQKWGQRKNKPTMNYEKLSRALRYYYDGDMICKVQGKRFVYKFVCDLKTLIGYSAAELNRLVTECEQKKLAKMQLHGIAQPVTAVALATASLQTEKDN
# Outline: as §1
# ERG = biological target: T4, ERG (Homo sapiens, UniProt P11308 1-479); details: protein: recombinant; tags: N-terminal GST; dsDNA, one strand shown
# T4 sequence: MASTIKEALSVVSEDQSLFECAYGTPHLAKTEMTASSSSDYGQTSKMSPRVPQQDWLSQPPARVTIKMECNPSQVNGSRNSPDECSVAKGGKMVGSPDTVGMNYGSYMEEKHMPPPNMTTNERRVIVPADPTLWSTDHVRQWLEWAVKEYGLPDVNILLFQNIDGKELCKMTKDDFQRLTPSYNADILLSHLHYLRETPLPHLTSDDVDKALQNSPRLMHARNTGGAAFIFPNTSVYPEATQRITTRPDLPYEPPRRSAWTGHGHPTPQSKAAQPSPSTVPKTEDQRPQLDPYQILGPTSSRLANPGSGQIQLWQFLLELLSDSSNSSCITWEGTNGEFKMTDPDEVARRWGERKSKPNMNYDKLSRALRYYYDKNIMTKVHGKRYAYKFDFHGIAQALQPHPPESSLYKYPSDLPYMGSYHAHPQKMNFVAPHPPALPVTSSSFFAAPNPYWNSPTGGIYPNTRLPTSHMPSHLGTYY
# Outline: as §1
# ELF1 = ELF1 (Homo sapiens, UniProt P32519 1-619); details: protein: recombinant; tags: N-terminal GST; dsDNA, one strand shown
# ELF1, sequence (P32519 whole entry): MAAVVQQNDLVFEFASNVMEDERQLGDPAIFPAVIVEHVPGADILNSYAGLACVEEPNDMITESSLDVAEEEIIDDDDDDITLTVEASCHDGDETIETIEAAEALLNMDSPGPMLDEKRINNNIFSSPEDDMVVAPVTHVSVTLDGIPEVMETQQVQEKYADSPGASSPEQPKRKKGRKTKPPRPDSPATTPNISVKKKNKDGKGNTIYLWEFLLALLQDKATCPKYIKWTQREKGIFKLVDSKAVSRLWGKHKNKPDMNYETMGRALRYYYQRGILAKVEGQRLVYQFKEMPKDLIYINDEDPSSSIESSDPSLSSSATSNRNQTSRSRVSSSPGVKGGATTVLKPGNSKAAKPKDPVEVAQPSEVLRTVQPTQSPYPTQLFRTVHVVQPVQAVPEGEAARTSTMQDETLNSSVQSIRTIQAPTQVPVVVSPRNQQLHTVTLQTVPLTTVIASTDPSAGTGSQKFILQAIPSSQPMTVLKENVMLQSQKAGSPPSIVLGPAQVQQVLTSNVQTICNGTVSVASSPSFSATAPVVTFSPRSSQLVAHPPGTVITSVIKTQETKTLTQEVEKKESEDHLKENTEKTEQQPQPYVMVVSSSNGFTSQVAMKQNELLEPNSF
# Outline: as §1
# EHF = biological target: T5, EHF (Homo sapiens, UniProt Q9NZC4 1-300); details: protein: recombinant; tags: N-terminal GST; dsDNA, one strand shown
# T5 sequence: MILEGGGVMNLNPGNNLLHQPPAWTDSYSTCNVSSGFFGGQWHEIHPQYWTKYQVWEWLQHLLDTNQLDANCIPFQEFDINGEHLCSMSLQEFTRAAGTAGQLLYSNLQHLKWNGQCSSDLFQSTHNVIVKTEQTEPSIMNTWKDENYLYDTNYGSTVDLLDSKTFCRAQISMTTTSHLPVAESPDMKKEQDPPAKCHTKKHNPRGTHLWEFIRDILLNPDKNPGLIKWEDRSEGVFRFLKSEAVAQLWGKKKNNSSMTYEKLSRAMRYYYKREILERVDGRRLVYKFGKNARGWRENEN
# Outline: as §1
# SPI1 = SPI1 (Homo sapiens, UniProt P17947 1-270); details: protein: recombinant; tags: N-terminal GST; dsDNA, one strand shown
# Outline: as §1
# SPIB = SPIB (Homo sapiens, UniProt Q01892 1-262); details: protein: recombinant; tags: N-terminal GST; dsDNA, one strand shown
# SPIB, sequence (Q01892 whole entry): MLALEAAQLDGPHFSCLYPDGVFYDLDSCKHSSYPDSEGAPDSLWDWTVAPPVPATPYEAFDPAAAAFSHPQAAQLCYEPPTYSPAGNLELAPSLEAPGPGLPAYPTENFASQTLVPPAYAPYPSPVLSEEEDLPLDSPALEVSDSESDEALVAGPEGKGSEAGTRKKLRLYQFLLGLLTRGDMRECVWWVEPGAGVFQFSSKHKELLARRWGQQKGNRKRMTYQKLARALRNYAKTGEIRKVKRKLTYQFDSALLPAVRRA
# Outline: as §1
# ELK3 = biological target: T6, ELK3 (Homo sapiens, UniProt P41970 1-407); details: protein: recombinant; tags: N-terminal GST; dsDNA, one strand shown
# T6 sequence: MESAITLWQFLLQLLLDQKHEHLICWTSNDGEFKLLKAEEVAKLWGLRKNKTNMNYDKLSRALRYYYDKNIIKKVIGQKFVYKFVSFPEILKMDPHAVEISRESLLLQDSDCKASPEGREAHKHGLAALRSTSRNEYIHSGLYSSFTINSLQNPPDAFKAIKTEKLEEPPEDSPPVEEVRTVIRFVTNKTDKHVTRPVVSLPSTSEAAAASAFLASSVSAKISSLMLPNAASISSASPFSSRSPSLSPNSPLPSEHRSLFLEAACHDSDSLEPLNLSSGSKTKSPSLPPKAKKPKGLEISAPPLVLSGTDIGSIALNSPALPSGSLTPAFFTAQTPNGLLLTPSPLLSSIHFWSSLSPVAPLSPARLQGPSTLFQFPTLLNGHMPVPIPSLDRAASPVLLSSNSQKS
# Outline: as §1
# FEV = biological target: T7, FEV (Homo sapiens, UniProt Q99581 1-238); details: protein: recombinant; tags: N-terminal GST; dsDNA, one strand shown
# T7 sequence: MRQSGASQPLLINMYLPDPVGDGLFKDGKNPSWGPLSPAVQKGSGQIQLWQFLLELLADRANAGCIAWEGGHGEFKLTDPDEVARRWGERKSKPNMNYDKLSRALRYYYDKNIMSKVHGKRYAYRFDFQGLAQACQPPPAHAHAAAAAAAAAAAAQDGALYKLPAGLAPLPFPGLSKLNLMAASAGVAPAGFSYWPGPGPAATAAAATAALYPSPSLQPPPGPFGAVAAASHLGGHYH
# Outline: as §1
# ETV5 = ETV5 (Homo sapiens, UniProt P41161 1-510); details: protein: recombinant; tags: N-terminal GST; dsDNA, one strand shown
# ETV5, sequence (P41161 whole entry): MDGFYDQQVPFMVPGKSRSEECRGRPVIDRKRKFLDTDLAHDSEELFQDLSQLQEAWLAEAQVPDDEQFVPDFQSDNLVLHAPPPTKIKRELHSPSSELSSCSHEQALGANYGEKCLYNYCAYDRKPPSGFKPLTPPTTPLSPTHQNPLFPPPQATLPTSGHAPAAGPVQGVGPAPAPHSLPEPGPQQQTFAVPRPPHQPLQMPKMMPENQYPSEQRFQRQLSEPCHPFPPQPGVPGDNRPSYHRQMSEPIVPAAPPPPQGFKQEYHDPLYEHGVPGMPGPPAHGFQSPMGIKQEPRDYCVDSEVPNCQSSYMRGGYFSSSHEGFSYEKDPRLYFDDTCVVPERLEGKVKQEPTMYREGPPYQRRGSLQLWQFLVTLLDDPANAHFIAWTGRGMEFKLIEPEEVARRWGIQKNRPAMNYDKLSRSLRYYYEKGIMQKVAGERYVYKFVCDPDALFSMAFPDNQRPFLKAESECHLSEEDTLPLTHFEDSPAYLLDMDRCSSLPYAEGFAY
# Outline: as §1
# HSF1 = HSF1 (Homo sapiens, UniProt Q00613 1-529); details: protein: recombinant; tags: N-terminal GST; chain copies: 3; dsDNA, one strand shown
# HSF1, sequence (Q00613 whole entry): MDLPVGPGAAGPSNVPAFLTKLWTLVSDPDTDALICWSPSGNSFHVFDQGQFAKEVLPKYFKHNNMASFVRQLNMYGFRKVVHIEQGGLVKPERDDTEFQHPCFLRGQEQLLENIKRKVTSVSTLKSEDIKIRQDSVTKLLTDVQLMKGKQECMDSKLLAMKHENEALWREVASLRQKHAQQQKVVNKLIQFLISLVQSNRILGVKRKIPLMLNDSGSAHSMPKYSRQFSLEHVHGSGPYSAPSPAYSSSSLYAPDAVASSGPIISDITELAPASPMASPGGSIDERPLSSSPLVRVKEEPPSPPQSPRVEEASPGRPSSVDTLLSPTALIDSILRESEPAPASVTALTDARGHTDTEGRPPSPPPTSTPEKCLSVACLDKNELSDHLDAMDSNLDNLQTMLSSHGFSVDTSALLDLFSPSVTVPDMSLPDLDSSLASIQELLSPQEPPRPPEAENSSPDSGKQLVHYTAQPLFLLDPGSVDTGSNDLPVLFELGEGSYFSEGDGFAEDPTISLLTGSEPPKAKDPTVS
# Outline: as §1
# SPIC = biological target: T8, SPIC (Homo sapiens, UniProt Q8N5J4 1-248); details: protein: recombinant; tags: N-terminal GST; dsDNA, one strand shown
# T8 sequence: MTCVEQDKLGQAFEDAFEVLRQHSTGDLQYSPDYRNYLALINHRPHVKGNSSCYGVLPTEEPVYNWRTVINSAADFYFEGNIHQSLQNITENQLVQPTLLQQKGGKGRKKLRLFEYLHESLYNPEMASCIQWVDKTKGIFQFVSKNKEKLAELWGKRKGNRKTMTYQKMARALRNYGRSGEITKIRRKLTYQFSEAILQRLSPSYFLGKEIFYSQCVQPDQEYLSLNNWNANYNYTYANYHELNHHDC
# Outline: as §1
# ELF4 = ELF4 (Homo sapiens, UniProt Q99607 1-663); details: protein: recombinant; tags: N-terminal GST; dsDNA, one strand shown
# ELF4, sequence (Q99607 whole entry): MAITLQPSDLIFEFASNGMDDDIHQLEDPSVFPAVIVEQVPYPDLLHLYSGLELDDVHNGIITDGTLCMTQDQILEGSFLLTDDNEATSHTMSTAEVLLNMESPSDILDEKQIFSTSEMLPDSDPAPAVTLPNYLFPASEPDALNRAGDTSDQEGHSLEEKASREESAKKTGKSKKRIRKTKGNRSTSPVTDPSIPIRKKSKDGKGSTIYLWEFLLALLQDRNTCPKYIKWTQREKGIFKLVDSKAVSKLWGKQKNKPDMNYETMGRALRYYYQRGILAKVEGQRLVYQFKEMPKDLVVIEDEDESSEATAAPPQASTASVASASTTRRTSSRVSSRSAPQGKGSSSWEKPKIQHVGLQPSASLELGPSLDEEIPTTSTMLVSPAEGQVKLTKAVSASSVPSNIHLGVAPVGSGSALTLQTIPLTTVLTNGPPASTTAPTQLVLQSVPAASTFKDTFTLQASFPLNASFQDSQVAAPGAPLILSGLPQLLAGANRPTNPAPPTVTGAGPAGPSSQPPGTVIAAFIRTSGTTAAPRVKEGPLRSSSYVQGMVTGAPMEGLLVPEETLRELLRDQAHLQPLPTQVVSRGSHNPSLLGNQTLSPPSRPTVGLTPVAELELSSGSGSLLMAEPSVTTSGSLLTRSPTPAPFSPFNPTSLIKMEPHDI
# Outline: as §1
# ELK4 = biological target: T9, ELK4 (Homo sapiens, UniProt P28324-2 1-405); details: protein: recombinant; tags: N-terminal GST; dsDNA, one strand shown
# T9 sequence: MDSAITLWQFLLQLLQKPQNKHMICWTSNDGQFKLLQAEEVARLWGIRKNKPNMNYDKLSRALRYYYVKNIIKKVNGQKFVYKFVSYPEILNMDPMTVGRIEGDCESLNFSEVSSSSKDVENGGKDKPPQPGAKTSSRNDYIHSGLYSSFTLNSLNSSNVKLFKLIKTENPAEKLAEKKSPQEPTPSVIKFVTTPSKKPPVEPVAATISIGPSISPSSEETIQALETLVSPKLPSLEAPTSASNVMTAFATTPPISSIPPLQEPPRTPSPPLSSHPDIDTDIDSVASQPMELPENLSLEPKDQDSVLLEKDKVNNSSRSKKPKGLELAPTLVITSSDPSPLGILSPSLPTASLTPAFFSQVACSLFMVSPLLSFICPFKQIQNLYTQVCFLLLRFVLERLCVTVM
# Outline: as §1
# ETV2 = biological target: T10, ETV2 (Homo sapiens, UniProt O00321 1-342); details: protein: recombinant; tags: N-terminal GST; dsDNA, one strand shown
# T10 sequence: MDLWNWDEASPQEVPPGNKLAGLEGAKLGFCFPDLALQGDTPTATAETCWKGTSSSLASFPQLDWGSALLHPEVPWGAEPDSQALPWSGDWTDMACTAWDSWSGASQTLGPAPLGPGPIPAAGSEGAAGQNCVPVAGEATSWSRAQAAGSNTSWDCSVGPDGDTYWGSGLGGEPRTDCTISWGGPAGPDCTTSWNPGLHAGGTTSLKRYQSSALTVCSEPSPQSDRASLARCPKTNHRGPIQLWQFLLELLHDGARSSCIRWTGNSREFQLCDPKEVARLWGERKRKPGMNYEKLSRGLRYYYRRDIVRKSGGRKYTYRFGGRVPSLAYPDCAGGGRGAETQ
# Outline: as §1
# ELF3 = biological target: T11, ELF3 (Homo sapiens, UniProt P78545 1-371); details: protein: recombinant; tags: N-terminal GST; dsDNA, one strand shown
# T11 sequence: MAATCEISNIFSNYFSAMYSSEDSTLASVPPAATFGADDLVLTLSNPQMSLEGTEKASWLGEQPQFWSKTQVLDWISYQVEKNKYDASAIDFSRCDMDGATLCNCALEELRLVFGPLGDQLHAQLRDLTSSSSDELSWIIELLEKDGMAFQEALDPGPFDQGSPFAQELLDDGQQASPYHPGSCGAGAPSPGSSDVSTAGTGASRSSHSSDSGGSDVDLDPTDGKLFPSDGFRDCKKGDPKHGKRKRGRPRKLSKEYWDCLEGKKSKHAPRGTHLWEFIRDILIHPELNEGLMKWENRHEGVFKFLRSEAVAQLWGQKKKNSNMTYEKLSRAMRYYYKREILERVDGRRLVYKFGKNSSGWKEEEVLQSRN
# Outline: as §1
# CRX = CRX (Homo sapiens, UniProt O43186 1-299); details: protein: recombinant; tags: N-terminal GST; dsDNA, one strand shown
# CRX, sequence (O43186 whole entry): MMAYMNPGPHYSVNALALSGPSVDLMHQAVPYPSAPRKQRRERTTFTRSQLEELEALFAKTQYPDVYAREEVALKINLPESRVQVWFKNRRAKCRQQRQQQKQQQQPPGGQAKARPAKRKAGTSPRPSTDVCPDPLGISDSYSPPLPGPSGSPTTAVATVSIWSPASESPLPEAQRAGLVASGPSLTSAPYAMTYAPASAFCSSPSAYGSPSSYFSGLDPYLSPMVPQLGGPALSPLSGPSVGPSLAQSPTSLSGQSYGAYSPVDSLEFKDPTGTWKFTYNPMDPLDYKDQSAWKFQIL
# Outline: as §1
# ETV1 = ETV1 (Homo sapiens, UniProt P50549 1-477); details: protein: recombinant; tags: N-terminal GST; dsDNA, one strand shown
# ETV1, sequence (P50549 whole entry): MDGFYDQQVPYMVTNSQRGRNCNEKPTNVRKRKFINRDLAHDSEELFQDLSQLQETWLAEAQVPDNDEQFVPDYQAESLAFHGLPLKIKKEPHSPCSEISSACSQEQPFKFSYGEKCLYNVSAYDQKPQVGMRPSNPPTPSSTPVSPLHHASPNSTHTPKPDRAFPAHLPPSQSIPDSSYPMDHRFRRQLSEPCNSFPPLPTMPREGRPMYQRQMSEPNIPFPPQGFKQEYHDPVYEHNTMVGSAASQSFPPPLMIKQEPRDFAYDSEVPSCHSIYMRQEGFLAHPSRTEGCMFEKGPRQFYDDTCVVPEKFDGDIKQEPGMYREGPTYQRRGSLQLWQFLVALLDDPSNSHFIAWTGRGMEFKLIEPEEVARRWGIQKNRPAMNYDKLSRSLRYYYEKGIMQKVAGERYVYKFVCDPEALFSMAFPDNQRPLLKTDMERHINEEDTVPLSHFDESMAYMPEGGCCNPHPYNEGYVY
# Outline: as §1
sequence,measurement,setting,value
CGTCTT,binding signal,FLI1,"1.46 fold enrichment (6-mer frequency, TF over GST control)"
same,binding signal,ELK1,"1.43 fold enrichment (6-mer frequency, TF over GST control)"
same,binding signal,GABPA,"1.33 fold enrichment (6-mer frequency, TF over GST control)"
same,binding signal,ERG,"1.37 fold enrichment (6-mer frequency, TF over GST control)"
same,binding signal,ELF1,"1.35 fold enrichment (6-mer frequency, TF over GST control)"
same,binding signal,EHF,"1.41 fold enrichment (6-mer frequency, TF over GST control)"
same,binding signal,SPI1,"1.45 fold enrichment (6-mer frequency, TF over GST control)"
same,binding signal,SPIB,"1.5 fold enrichment (6-mer frequency, TF over GST control)"
same,binding signal,ELK3,"1.28 fold enrichment (6-mer frequency, TF over GST control)"
same,binding signal,FEV,"1.33 fold enrichment (6-mer frequency, TF over GST control)"
same,binding signal,ETV5,"1.37 fold enrichment (6-mer frequency, TF over GST control)"
same,binding signal,HSF1,"1.31 fold enrichment (6-mer frequency, TF over GST control)"
same,binding signal,SPIC,"1.38 fold enrichment (6-mer frequency, TF over GST control)"
same,binding signal,ELF4,"1.38 fold enrichment (6-mer frequency, TF over GST control)"
same,binding signal,ELK4,"1.21 fold enrichment (6-mer frequency, TF over GST control)"
same,binding signal,ETV2,"1.29 fold enrichment (6-mer frequency, TF over GST control)"
same,binding signal,ELF3,"1.56 fold enrichment (6-mer frequency, TF over GST control)"
same,binding signal,CRX,"1.5 fold enrichment (6-mer frequency, TF over GST control)"
same,binding signal,ETV1,"1.48 fold enrichment (6-mer frequency, TF over GST control)"
